Test results reported in PubChem BioAssay (NCI).
Compounds without any hit were thinned out: in the full panel of roughly 83,000, 20% have a hit.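 Values shown are percent growth following 48 h exposure of cells in 96-well plates to a single concentration of compound; below 10 was considered active.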 A number with no mark means an inactive call. Active and inactive are the calls of the source.

tested on: UACC-257 melanoma; experiment: NCI-60 one-dose screen, 48 h (100 = growth as untreated, 0 = no growth, -100 = all killed); conditions: 10 µM unless noted

| Compound | growth |
| --- | --- |
| COc1cccc2cc(-c3nc(C4CCC(C(=O)O)CC4)n4ncnc(N)c34)[nH]c12 (stereo not given) | -22.8% (active) |
| CNC(=O)c1cc(Oc2ccc3nc(NC(=O)Nc4ccc(Cl)c(C(F)(F)F)c4)sc3c2)ccn1 | 61.4% |
| C[C@@H](Oc1cc(-n2cnc3ccc(CN4CCN(C)CC4)cc32)sc1C(N)=O)c1ccccc1C(F)(F)F | -25.5% (active) |
| Oc1ccc(C(c2ccc(O)cc2)C(Cl)(Cl)Cl)cc1 | 119% |
| C[C@H](NC(=O)c1c(N)nn2cccnc12)c1cc2cccc(C#Cc3cnn(C)c3)c2c(=O)n1-c1ccccc1 | 39.1% |
| COc1cc(CCc2cc(NC(=O)c3ccc(N4C[C@@H](C)N[C@@H](C)C4)cc3)n[nH]2)cc(OC)c1 | 3.28% (active) |
| CNC(=O)CN1CCC(Oc2cc3c(Nc4cccc(Cl)c4F)ncnc3cc2OC)CC1 | 74.4% |
| Cc1oc2c(C(=O)N/N=C\c3ccc(O)cc3O)c[nH]c2c1C | 17.8% |
| CCCCCc1ccc(C)cc1OC(=O)CCl | 107% |
| COc1cc2ncnc(Oc3cccc(NC(=O)Nc4cc(C(C)(C)C(F)(F)F)on4)c3)c2cc1OC | -10.4% (active) |
| COc1cc(Nc2ncc3c(n2)-c2ccc(Cl)cc2C(c2c(F)cccc2OC)=NC3)ccc1C(=O)O | 80.8% |
| CC[C@H](Nc1ncnc2nc[nH]c12)c1nc2cccc(F)c2c(=O)n1-c1ccccc1 | 39.9% |
| CN1CCN(CCOc2cc(OC3CCOCC3)c3c(Nc4c(Cl)ccc5c4OCO5)ncnc3c2)CC1 | 82.7% |
| Nc1nc(Nc2ccccc2)c(C=Nc2ccccc2)c(=O)[nH]1 | 93.6% |
| CNC(=O)c1cc(Oc2cccc3nc(Nc4ccc(Oc5ccccc5)cc4)ccc23)ccn1 | 77.2% |
| CN1CC[C@@H](c2c(O)cc(O)c3c(=O)cc(-c4ccccc4Cl)oc23)[C@@H]1CO | -25.8% (active) |
| Cc1[nH]n(C(N)=S)c(=O)c1N=Nc1ccc(S(=O)(=O)Nc2ccncn2)cc1 | 117% |
| COCCN1CCN(Cc2ccc(-c3n[nH]c4c3C(=O)c3c(NC(=O)NN5CCOCC5)cccc3-4)cc2)CC1 | -19.1% (active) |

| Compound | growth |
| --- | --- |
| CN(c1ncccc1CNc1nc(Nc2ccc3c(c2)CC(=O)N3)ncc1C(F)(F)F)S(C)(=O)=O | -29.1% (active) |
| COc1cc(N2CCC(N3CCN(C)CC3)CC2)ccc1Nc1ncnc(Nc2ccccc2S(=O)(=O)C(C)C)n1 | 108% |
| O=C(COc1ccc(/C=C2\Cc3ccc(Cl)cc3C2=O)cc1)Nc1nccs1 | 98.5% |
| O=C(c1ccc(/C=C/c2n[nH]c3ccccc23)cc1)N1CCNCC1 | 35.9% |
| O=C(O)C1(Cc2cccc(Nc3nccs3)n2)CCC(Oc2cccc(Cl)c2F)CC1 (stereo not given) | 49.6% |
| Cc1cc(O)cc(-c2c(-c3ccnc(-c4cccnc4)c3)cnn2C)c1 | 83.1% |
| Cc1c(CN2CCN(C(=O)[C@H](C)O)CC2)sc2c(N3CCOCC3)nc(-c3cnc(N)nc3)nc12 | -34.3% (active) |
| CN1CCN(c2ccc(C(=O)Nc3n[nH]c4ccc(Cc5cc(F)cc(F)c5)cc34)c(NC3CCOCC3)c2)CC1 | -85.4% (active) |
| C#Cc1cccc(Nc2ncnc3cc(OCCOC)c(OCCOC)cc23)c1 | 85.7% |
| COc1ccc(Nc2ncccc2NC(=O)c2cn(Cc3cccc(Oc4ccccc4)c3)nn2)cc1 | 93% |
| O=C1NC(=O)[C@@H](c2cn3c4c(cccc24)CCC3)[C@@H]1c1c[nH]c2ccccc12 | 38.5% |
| Cc1cc(-c2cc(O)ccc2Cl)cc2nnc(Nc3ccc(OCCN4CCCC4)cc3)nc12 | -75.9% (active) |
| C=CCN(/C=C1/C(=O)O[C@H](COC)[C@@]2(C)C1=C(O)C(=O)C1=C2[C@H](OC(C)=O)C[C@]2(C)C(=O)CC[C@@H]12)CC=C | 15.8% |
| CNC(=O)c1nn(C)c2c1C(C)(C)Cc1cnc(Nc3ccc(N4CCN(C)CC4)cc3)nc1-2 | -14.8% (active) |
| CC(C)Nc1cc(-c2c[nH]c(C(=O)N[C@H](CO)c3cccc(Cl)c3)c2)c(Cl)cn1 | -9.52% (active) |
| COc1ccc(Cc2cc(-c3ccccc3C)n[nH]c2=O)cc1 | 119% |
| CC(C)[C@@H]1CC[C@@H]2[C@@H]1[C@H](OC(=O)/C=C/c1ccccc1)[C@]1(C(C)C)C[C@@H](OC(=O)CO)[C@@]2(C)O1 | 84.1% |
